Luc counter = counter-screen: inhibitors of Kinase-Glo firefly luciferase; 200,000 compounds, 0.28% hits; Potency, µM (highest dose often 38.3 µM), for the others: at the highest dose activity change, negative = inhibition, actives largely listed as inhibitors; Kinase-Glo luciferase, ATP luminescence, 8 min; Q27757; active means well fitted inhibition curve with a large enough effect; inconclusive means small, poorly fitted or top-dose-only effect; further: potency means the concentration at half of the fitted maximal effect; nearly all actives have a fitted effect of over 60% in size
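Luminescence was the read-out, taken after 8-minute incubation at ambient temperature. Luciferase turned over luciferin with 10 uM ATP in imidazole pH 7.2 buffer containing KCl, MgCl2, Tween 20 and BSA.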
KCNH2 3.1 block = KCNH2 3.1 (human) potassium channel inhibition. U2OS KCNH2 3.1, thallium flux FluxOr; active compounds read low. activity change, % (tested at about 1.8 µM). 340,000 compounds, 0.95% hits. AID 720553;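 active means maximum activity change below -70%; inconclusive means maximum activity change from -70% to -50%; inactive means maximum activity change above -50%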;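 further: thallium influx rate constant from kinetic fluorescence after stimulation buffer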
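Virally transduced U2OS (3.1 isoform, 4 h infection in dark at RT) → overnight 37 C → FluxOr + Red40 in HBSS/HEPES, 45 min → stimulation buffer, 2 min kinetic read → rate constant vs DMSO controls.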
hERG WT inh = KCNH2 (human, wildtype) channel inhibition. activity change, % at 1.84 µM. 340,000 compounds, 0.37% hits. AID 720551. U2OS, BacMam KCNH2, thallium flux FluxOr; active compounds read low;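 active means maximum activity change below -70%; inconclusive means maximum activity change between -70% and -50%; inactive means maximum activity change above -50%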
Target sequence (Q12809 whole entry, looked up): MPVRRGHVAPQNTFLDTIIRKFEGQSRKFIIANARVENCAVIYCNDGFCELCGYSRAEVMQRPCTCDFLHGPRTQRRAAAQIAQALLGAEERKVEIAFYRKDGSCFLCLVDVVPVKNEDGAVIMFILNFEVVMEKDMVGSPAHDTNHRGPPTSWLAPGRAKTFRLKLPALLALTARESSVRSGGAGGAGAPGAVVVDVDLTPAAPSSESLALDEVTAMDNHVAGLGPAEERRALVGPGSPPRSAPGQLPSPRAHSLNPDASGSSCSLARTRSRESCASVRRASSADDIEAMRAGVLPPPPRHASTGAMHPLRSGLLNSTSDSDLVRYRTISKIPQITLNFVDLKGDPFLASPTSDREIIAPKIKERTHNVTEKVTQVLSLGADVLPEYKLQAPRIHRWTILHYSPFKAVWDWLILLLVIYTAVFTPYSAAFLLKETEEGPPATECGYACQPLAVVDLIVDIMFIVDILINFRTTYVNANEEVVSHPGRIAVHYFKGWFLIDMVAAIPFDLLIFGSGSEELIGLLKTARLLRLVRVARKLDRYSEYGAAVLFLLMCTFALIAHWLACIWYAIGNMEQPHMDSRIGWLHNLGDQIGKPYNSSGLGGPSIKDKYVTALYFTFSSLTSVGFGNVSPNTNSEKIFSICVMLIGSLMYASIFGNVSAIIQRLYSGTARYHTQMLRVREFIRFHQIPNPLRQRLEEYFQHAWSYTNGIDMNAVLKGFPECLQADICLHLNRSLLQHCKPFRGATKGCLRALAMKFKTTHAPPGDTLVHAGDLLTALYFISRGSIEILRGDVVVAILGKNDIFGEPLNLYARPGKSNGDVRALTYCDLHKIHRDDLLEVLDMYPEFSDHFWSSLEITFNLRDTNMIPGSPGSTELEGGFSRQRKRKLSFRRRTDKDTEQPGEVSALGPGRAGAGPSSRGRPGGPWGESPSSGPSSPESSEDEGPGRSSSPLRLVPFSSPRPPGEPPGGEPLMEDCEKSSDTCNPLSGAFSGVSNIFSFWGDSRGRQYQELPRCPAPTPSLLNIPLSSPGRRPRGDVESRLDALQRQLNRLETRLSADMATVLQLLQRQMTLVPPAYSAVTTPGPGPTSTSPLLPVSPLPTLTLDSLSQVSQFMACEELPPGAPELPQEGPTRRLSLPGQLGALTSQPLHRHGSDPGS
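U2OS cells transduced with wild-type KCNH2 virus are loaded with FluxOr dye for 45 min, and thallium flux is measured in kinetic reads before and after stimulation buffer. Rate constants are normalized to DMSO controls.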
The depositor's hits bear a star; ? = inconclusive; · = no result given; [ ] = remark or other dose. An excerpt weighted towards active compounds, which were near 1.2% of everything screened. On the % scale 0 is the no-effect control and ±100 the full control effect.

SMILES	Luc counter	KCNH2 3.1 block	hERG WT inh
c1ccc2c(-c3nc4ccccc4[nH]3)cccc2c1	·	-122*	16
c1ccc2c(c1)nnn1c3ccccc3nc21	13µM*	·	·
O=C(Nc1ccc(F)cc1F)N1CCCN(c2ccc([N+](=O)[O-])cn2)CC1	·	-1	-3
CNC(=O)c1[nH]cnc1C(=O)Nc1ccc(C)cc1	-3%	7	-2
C[C@H](CO)N1C[C@H](C)[C@@H](CN(C)S(=O)(=O)c2ccc(Oc3ccccc3)cc2)OCc2cnnn2CCCC1=O	·	0	-3
O=C(C1=C(O)C(=O)N(CCc2ccccc2)C1c1cccs1)c1ccco1 (configuration not stated)	-3%	-124*	-1
O=C(Cc1ccc(-n2cccc2)cc1)NCc1cccs1	·	-89*	-10
COc1ccc(S(=O)(=O)Nc2ccc3c(c2)C(=O)N([C@H](C)CO)C[C@H](C)[C@@H](CN(C)C(=O)Nc2ccc4c(c2)OCO4)O3)cc1	·	-9	-12
C[C@@H]1CN([C@@H](C)CO)C(=O)c2cc(NC(=O)C3CCCCC3)ccc2O[C@@H](C)CCCCO[C@@H]1CN(C)Cc1ccncc1	·	17	-6
CC(=O)N[C@@H](Cc1c[nH]c2ccccc12)C(=O)OCC(=O)Nc1ccc(S(=O)(=O)N(C)C)cc1	-3%	-12	17
CC(C)CC(OC(=O)c1nsc(Cl)c1Cl)C(=O)NC1CCCC1 (configuration not stated)	·	-10	0
OCC1(CCOc2ccccc2)CCN(Cc2ccncc2)CC1	·	-1	30
COc1ccc(CN2CCNC(=O)C2CC(=O)NC2CCCC2)c(C)c1C (configuration not stated)	·	9	0
O=C(NCCCn1ccnc1)Nc1ccc(Cl)c(Cl)c1	-5%	-24	2
COc1cc(CN2CCCC(C)C2)ccc1OCc1ccccc1 (configuration not stated)	·	-85*	31
CCOC(=O)N/N=C\c1ccc(OC(=O)c2ccco2)cc1	-11%	-3	-154*
CC(C)N(C(=O)CSc1nnc(C2CC2)n1C1CC1)c1ccccc1	·	-3	0
CCOc1ccccc1NC(=O)c1ccccc1N(C)S(C)(=O)=O	3%	-2	-3
COc1ccc(C(=O)NC2CC3CCCC(C2)N3Cc2ccccc2)cc1 (configuration not stated)	·	-3	34
CC(NC(=O)CCc1ccccc1)c1ccc2c(c1)OCO2 (configuration not stated)	·	-2	-142*
CN(C(=O)CSc1nc(-c2cccs2)nc2ccccc12)C1CCS(=O)(=O)C1 (configuration not stated)	·	-22	-2
Cc1cc(C)cc(N2C(=O)C=CC2=O)c1	·	-18	19
CCN(CC)CCCNC(=O)c1cn(CC)c2ccc(S(=O)(=O)N(C)C3CCCCC3)cc2c1=O	·	-7	10
COc1cccc(NC(=O)CN2C(=O)COc3ccc(S(=O)(=O)N4CCOCC4)cc32)c1	·	2	15
COc1ccc(NC(=O)NCCCCc2ccccc2)cc1	·	10	-3
SMILES	Luc counter	KCNH2 3.1 block	hERG WT inh
COCCCNc1nc(N)c([N+](=O)[O-])c(N2CCCCCC2)n1	·	3	-4
C/C(CC(=O)Nc1ccccn1)=N\NC(=O)C(=O)Nc1cccc(C)c1	-3%	-2	-1
CCOC(=O)C1(CCOc2ccccc2)CCN(Cc2cccc(OC)c2)CC1	·	-116*	-96*
CC(=O)Nc1cc2ccccc2oc1=O	8%	-6	-10
CCOc1ccc(/C=N/NC(=O)c2ccc(Cn3cc([N+](=O)[O-])cn3)o2)cc1	-15%	-8	10
CC(=O)Oc1ccc(C2(c3ccc(OC(C)=O)cc3)C(=O)Nc3ccccc32)cc1	0%[39.9 µM]	·	·
O=C(Cn1c(C(=O)OCCO)cc2ccccc21)c1ccccc1	·	15	17
COC(=O)COc1ccc(/C=N/NC(=O)CN(c2ccccc2OC)S(=O)(=O)c2ccccc2)cc1	·	-89*	-21
Cc1cccc(NC(=O)c2ccoc2C)n1	?	1	-2
O=C(Nc1cccc(-c2cccc(Cl)c2)c1)C1CCN(CC2CCOC2)CC1 (configuration not stated)	·	?	-20
C[C@@H]1CN([C@H](C)CO)S(=O)(=O)c2ccc(C3=CCCCC3)cc2O[C@H]1CN(C)C(=O)Cc1cccnc1	·	2	5
Cc1c(C)c2cc(Cl)c(O)c(CN(C)C)c2oc1=O	2%	-2	-13
Cc1cccc(NC(=O)CCN2CCN(C/C=C/c3ccccc3)CC2)c1	-2%	-91*	15
O=C(OCc1ccc(F)cc1)c1cc(S(=O)(=O)N2CCCCC2)ccc1N1CCOCC1	·	-16	7
CC1(C)CC(=O)CC2(C1)NCC(c1ccccc1)c1c2[nH]c2ccccc12 (configuration not stated)	1%	-102*	-75*
O=[N+]([O-])c1cccc(-c2nnc(C3CC3)o2)c1	·	-3	-16
CC(=O)/C(=N/Nc1ccccc1)Sc1nnc(CCc2ccccc2)n1-c1ccccc1	0%	-90*	-6
O=S(Cc1ccc(Br)cc1)Cc1nnc(SCc2ccc(Br)cc2)n1-c1ccccc1 (configuration not stated)	4%	-74*	-16
Cc1ccc(Cc2cnc(NC(=O)c3ccco3)s2)cc1	-5%	9	0
CCCCCCCCCCCCCCCC(=O)Nc1ccn(C2OC(CO)C(O)C2O)c(=O)n1 (configuration not stated)	·	23	-24
Cc1cc(C)cc(NC(=O)C(OC(=O)c2ccc(NC(=O)CC#N)cc2)c2ccccc2)c1 (configuration not stated)	·	-24	-27
CC(=O)Nc1sc(N/N=C/c2ccccc2)nc1-c1ccc(C)cc1	·	-7	1
COc1ccc(/C=C(/NC(=O)c2ccc([N+](=O)[O-])cc2)C(=O)NC(C)(C)C)cc1	·	5	1
CC(=O)NC(CC(=O)OC(C)C(=O)Nc1ccc(Cl)cn1)c1ccccc1 (configuration not stated)	·	-4	-1
CCn1c2ccccc2c2cc(NC(=O)COC(=O)c3cccc(S(=O)(=O)NC)c3)ccc21	0%	2	-1
SMILES	Luc counter	KCNH2 3.1 block	hERG WT inh
O=C(O)c1[nH]c2ccc([N+](=O)[O-])cc2c1-c1ccccc1	·	-194*	0
CC(C)CC1C(=O)N(Cc2cn(CCC3OCCCO3)nn2)CCS(=O)(=O)N1Cc1ccc(-c2ccccc2)cc1 (configuration not stated)	·	-9	-6
FC(F)(F)c1nc2nc(Cl)c(Cl)nc2[nH]1	·	-71*	17
COc1ccc(CN2CCC(C(=O)N(C)CCc3ccc(OC)c(OC)c3)CC2)c(OC)c1	-1%	-13	19
CC(=O)c1cc2c(cc1NC(=O)CSc1nnc(C3CC3)n1C)OCO2	·	6	-4
Cc1cccc(-c2cc3nc(C)cc(N4CC(C)CC(C)C4)n3n2)c1 (configuration not stated)	0%	-120*	-2
COc1cc(OC)c(OC)cc1CN1CCN(c2ccccc2OC)CC1	1%	-26	-3
COc1cc(OC)c(OC)cc1CN1CCC(O)CC1	·	-90*	3
O=C(c1ccc(F)cc1)C1CCN(C(=O)c2c(F)cccc2F)CC1	·	-27	-4
O=C(Nc1ccnn1C1CCN(C/C=C/c2ccccc2)CC1)c1ccccc1Cl	·	-107*	-107*
O=C(O)CCCC(=O)Nc1ccccc1SCCS(=O)(=O)c1ccc(Cl)cc1	·	4	2
COc1ccc(NC(=O)NCCN2CCc3ccccc3C2)cc1	-2%	13	7
CCOC(=O)C1(CCOc2ccccc2)CCN(Cc2cccc(OC)c2O)CC1	·	-113*	-102*
CCCCCCN(C(=O)CCCCCN1C(=O)NC(c2ccccc2-c2ccccc2)C(C(=O)OCc2ccccc2)=C1C)C(C(=O)NCCCC)c1ccc(OCC(=O)OC)c(C(=O)OC)c1 (configuration not stated)	1%	·	·
Cn1cc(CN2CCN(Cc3ccccc3)CC2)c(-c2cccc(Cl)c2)n1	-1%	-99*	7

Source: PubChem BioAssay
